The values below come from PubChem BioAssay (EPA / NIEHS).

For assay [1], the target named is rat Vasopressin 1 Receptor (V1), Avpr1a (gene 25107) (UniProt P30560). Nature of the assay: NVS_GPCR_rV1: NovaScreen (NVS) G Protein-Coupled Receptor Assay for rat Vasopressin 1 Receptor (V1) (AID 2283316). In a few lines: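 Radioligand binding on rat liver membranes, 1.5 h incubation, filter-based scintillation counting. Single 25 uM screen in duplicate; chemicals meeting threshold (e.g. 30% inhibition) run in concentration-response up to 50 uM.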
Sequence of rat Vasopressin 1 Receptor (V1), Avpr1a (gene 25107) (P30560 whole entry, looked up): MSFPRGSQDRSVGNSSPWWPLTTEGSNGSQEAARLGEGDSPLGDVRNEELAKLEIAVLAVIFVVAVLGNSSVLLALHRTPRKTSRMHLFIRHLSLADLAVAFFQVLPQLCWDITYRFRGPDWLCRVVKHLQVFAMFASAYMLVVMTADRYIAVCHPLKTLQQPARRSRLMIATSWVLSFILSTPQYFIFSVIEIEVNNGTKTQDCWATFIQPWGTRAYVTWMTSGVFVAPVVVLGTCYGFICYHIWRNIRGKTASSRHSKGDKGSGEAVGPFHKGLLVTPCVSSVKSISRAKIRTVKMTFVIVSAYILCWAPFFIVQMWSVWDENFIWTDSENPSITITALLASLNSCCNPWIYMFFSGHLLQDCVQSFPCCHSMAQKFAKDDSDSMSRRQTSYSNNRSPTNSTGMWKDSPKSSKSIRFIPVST

For assay [2], the target named is rat Opioid Receptor, Non-selective Binding, Oprm1 (gene 25601) (UniProt P33535). Nature of the assay: NVS_GPCR_rOpiate_NonSelective: NovaScreen (NVS) G Protein-Coupled Receptor Assay for rat Opioid Receptor, Non-selective Binding (AID 2283318). In a few lines:
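Rat forebrain membranes, cell-free radioligand binding with filter-based scintillation counting, read 1.5 h after dosing. Primary screen in duplicate at 25 uM; actives retested in concentration series. Loss of signal versus DMSO baseline scored.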

Assay [3] in a line: NVS_IC_rCaDHPRCh_L: NovaScreen (NVS) Ion Channel Assay for rat Calcium Channel, Type L, Dihydropyridine Site (CaDHPRCh_L) (AID 2283320). In a few lines: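 Radioligand binding to dihydropyridine site on rat cortical membranes, filter-based scintillation counting, 1 h after dosing. Screened in duplicate at 25 uM; actives rerun in concentration-response up to 50 uM. Loss of signal versus DMSO baseline.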

The target of assay [4] is Sodium channel protein type 1 subunit alpha (Rattus norvegicus) (UniProt P04774). Nature of the assay: NVS_IC_rNaCh_site2: NovaScreen (NVS) Ion Channel Assay for rat Sodium Channel, Site 2 (NaCh) (AID 2283322).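 Note: hit means loss of radioligand binding signal relative to DMSO so AC50 marks displacement.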 The method, boiled down: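 Membranes: rat forebrain. Format: competitive radioligand displacement, filter separation, scintillation readout, 1 h exposure. Primary screen in duplicate at 25 uM; actives retested in concentration series.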

Assay [5] deals with rat Glutamate, NMDA Agonist Site (GluNMDA), Grin1 (gene 24408) (UniProt P35439). In words: NVS_LGIC_rGluNMDA_Agonist: NovaScreen (NVS) Ligand-Gated Ion Channel Assay for rat Glutamate, NMDA Agonist Site (GluNMDA) (AID 2283327). The method, boiled down:
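Rat forebrain membranes, radioligand binding in the agonist-site protocol; 1 h after dosing; filter-based scintillation counting. Single-concentration duplicate screen at 25 uM, then concentration-response up to 50 uM for actives; gain-of-signal vs DMSO.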

For assay [6], the target named is human Peripheral-type Benzodiazepine Receptor (PBR), TSPO (gene 706) (UniProt P30536). In words: NVS_MP_hPBR: NovaScreen (NVS) Membrane Protein Assay for human Peripheral-type Benzodiazepine Receptor (PBR) (AID 2283331).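 Note: hits reduce radioligand binding relative to DMSO baseline.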 In a few lines:
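Scintillation counts of filter-bound radioligand served as read-out after 1 h chemical dosing of human colonic membrane preparations. Activity was scored as signal loss against DMSO; initial duplicates at 25 uM, confirmatory concentration series afterward.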

For assay [7], the target named is human Androgen Receptor (AR), AR (gene 367) (UniProt P10275). Nature of the assay: NVS_NR_hAR: NovaScreen (NVS) Nuclear Receptor Binding Assay for human Androgen Receptor (AR) (AID 2283332). The method, boiled down: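 Radioligand competitive binding, scintillation read-out, in cell-free extract from LnCAP, measured 20 h after dosing. Screened first in duplicate at 25 uM, then concentration series for actives; activity fitted against DMSO.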
Sequence of human Androgen Receptor (AR), AR (gene 367) (P10275 whole entry, looked up): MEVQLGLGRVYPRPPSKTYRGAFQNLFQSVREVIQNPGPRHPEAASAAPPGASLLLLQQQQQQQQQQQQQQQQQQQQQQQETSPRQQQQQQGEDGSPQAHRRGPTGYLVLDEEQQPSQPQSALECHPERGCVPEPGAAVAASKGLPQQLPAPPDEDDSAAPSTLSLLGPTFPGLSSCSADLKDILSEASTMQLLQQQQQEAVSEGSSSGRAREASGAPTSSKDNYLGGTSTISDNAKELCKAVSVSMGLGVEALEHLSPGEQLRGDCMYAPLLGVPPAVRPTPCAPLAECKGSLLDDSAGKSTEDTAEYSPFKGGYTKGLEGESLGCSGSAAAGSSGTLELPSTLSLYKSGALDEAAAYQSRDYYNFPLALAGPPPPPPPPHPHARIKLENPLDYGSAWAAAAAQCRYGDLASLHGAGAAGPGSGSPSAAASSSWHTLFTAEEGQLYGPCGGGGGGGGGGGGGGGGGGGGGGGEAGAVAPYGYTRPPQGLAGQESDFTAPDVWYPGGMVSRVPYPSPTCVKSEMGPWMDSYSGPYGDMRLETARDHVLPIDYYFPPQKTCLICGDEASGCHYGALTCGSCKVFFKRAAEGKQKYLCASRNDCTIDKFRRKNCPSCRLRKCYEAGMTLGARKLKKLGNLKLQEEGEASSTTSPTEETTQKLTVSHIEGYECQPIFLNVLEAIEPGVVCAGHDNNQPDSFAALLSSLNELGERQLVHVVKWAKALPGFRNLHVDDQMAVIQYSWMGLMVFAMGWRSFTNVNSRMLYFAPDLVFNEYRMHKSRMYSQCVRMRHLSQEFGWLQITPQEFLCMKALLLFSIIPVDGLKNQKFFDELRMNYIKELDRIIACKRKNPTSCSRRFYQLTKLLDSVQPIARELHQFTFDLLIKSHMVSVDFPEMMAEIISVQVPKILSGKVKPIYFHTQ

The target of assay [8] is Glutamate receptor ionotropic, kainate 1 (Rattus norvegicus) (UniProt P22756). Nature of the assay: NVS_IC_rKAR: NovaScreen (NVS) Ion Channel Assay for rat Kainic Acid Receptors (KAR) (AID 2283334; active = hit-call score of the fitted dose curve at least 0.9, where 1 is the maximum; inactive = score below 0.9). In a few lines: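 Radioligand displacement binding using rat forebrain membranes, 1 h incubation, filter-based scintillation counting. Screened in duplicate at 25 uM, with actives retested in concentration-response up to 50 uM; fitted against DMSO.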
Sequence of Glutamate receptor ionotropic, kainate 1 (Rattus norvegicus) (P22756 whole entry, looked up): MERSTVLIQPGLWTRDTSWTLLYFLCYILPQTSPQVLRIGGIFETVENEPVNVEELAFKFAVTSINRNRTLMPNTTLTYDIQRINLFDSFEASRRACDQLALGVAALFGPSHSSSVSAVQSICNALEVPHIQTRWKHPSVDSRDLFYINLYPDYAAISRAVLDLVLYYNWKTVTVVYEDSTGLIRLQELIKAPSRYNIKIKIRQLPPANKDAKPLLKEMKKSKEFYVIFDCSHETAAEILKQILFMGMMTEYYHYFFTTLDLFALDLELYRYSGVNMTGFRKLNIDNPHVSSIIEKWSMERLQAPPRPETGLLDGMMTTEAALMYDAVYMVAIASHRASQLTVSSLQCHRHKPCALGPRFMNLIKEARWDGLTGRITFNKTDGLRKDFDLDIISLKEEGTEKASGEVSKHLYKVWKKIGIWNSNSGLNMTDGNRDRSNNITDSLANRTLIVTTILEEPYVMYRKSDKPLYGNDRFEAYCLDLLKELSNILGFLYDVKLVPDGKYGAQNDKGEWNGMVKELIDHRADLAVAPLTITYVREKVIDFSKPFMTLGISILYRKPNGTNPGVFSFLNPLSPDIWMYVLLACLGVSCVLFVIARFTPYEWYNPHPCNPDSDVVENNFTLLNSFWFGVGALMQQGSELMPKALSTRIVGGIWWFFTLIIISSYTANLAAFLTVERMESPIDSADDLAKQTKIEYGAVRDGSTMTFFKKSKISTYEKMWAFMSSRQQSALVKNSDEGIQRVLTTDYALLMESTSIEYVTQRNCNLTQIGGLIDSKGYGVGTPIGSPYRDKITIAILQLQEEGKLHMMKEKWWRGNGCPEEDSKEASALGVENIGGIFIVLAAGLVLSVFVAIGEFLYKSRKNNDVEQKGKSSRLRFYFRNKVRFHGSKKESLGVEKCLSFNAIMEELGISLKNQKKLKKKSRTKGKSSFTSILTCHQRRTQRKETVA

For assay [9], the target named is rat Peripheral-type Benzodiazepine Receptor (PBR), Tspo (gene 24230) (UniProt P16257). In words: NVS_MP_rPBR: NovaScreen (NVS) Membrane Protein Assay for rat Peripheral-type Benzodiazepine Receptor (PBR) (AID 2283335). In a few lines:
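Radioligand displacement, rat kidney membrane prep, 1 h exposure, filter-based scintillation read; DMSO baseline, loss-of-signal scored. Primary screen at 25 uM in duplicate, actives followed up in concentration series.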

The target of assay [10] is rat Neonicotinoid receptor (NNR), Chrna7 (gene 25302) (UniProt Q05941). Nature of the assay: NVS_LGIC_rNNR_BungSens: NovaScreen (NVS) Ligand-Gated Ion Channel Assay for rat Neonicotinoid receptor (NNR) (AID 2283315). The method, boiled down:
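Radioligand displacement binding on rat cortical membranes, 2.5 h incubation, filtration and scintillation counting. Loss of specific binding fitted relative to DMSO.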

The target in assay [11] is Voltage-dependent N-type calcium channel subunit alpha-1B (Rattus norvegicus) (UniProt Q02294). Nature of the assay: NVS_IC_rCaChN: NovaScreen (NVS) Ion Channel Assay for rat Calcium Channel, Type N (CaChN) (AID 2283317).
The target in assay [12] is rat Thyrotropin Releasing Hormone Receptor (TRH), Trhr (gene 25570) (UniProt Q01717). In words: NVS_GPCR_rTRH: NovaScreen (NVS) G Protein-Coupled Receptor Assay for rat Thyrotropin Releasing Hormone Receptor (TRH) (AID 2283329).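 Note: hit means lower bound tracer signal versus DMSO baseline.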 In a few lines: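 Cell-free radioligand binding on rat forebrain membranes; bound tracer measured by filter-based scintillation counting 4 hours after dosing. Loss of signal versus DMSO baseline indicates displacement; primary screen at 25 uM in duplicate, actives then run in concentration series.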
Sequence of rat Thyrotropin Releasing Hormone Receptor (TRH), Trhr (gene 25570) (Q01717 whole entry, looked up): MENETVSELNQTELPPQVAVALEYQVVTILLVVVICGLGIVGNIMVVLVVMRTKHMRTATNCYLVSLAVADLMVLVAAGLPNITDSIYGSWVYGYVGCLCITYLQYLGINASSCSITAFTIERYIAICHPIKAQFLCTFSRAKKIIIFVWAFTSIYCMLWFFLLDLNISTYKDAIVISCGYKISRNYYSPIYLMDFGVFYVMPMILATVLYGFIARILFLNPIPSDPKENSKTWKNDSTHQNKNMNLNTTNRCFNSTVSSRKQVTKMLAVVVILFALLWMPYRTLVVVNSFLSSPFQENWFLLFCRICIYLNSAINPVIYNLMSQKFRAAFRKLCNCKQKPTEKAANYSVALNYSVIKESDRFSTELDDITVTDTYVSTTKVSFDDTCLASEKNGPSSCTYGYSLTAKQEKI

The target of assay [13] is Voltage-gated inwardly rectifying potassium channel KCNH2 (Homo sapiens) (UniProt Q12809). In words: NVS_IC_hKhERGCh: NovaScreen (NVS) Ion Channel Assay for human Potassium Channel ERG (KhERGCh) (AID 2283333). In a few lines: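 Cell-free radioligand competition binding on hERG protein extracted from CHO cells, read by filter-based scintillation counting 0.75 h after dosing. Primary screen at 25 uM in duplicate, actives followed in concentration series. Signal loss fitted versus DMSO.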
Sequence of Voltage-gated inwardly rectifying potassium channel KCNH2 (Homo sapiens) (Q12809 whole entry, looked up): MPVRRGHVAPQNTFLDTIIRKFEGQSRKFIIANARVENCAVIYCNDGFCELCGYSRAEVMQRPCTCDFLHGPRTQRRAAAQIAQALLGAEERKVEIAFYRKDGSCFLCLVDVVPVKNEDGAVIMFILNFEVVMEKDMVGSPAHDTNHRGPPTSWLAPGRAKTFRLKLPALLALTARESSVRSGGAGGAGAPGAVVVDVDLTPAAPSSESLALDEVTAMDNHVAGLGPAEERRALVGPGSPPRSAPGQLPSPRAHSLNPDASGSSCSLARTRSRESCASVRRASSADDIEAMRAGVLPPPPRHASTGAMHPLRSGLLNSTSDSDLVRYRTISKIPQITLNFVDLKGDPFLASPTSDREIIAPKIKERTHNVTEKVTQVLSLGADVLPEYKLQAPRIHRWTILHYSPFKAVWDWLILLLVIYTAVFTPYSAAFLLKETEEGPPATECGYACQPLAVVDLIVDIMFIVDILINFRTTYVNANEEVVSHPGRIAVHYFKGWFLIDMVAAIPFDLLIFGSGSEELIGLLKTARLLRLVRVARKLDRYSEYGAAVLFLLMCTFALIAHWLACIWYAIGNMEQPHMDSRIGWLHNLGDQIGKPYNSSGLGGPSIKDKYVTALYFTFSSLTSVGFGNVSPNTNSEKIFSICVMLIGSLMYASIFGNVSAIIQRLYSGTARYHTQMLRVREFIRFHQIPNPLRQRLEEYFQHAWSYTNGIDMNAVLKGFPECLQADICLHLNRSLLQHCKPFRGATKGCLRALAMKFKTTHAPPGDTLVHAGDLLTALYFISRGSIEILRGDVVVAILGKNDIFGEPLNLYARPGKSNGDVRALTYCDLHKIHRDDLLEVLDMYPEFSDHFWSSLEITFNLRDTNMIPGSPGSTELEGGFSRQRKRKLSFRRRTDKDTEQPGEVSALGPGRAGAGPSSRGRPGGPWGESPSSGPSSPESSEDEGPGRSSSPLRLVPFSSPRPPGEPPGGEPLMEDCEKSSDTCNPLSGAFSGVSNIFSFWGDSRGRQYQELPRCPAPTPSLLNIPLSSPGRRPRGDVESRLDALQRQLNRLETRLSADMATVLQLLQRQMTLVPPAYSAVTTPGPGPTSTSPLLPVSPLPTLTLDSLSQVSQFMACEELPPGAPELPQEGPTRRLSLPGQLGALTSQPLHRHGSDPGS

For assay [14], the target named is Small conductance calcium-activated potassium channel protein 1 (Rattus norvegicus) (UniProt P70606). Nature of the assay: NVS_IC_rKCaCh: NovaScreen (NVS) Ion Channel Assay for rat Potassium Channel, Ca2+ Act., VI (KCaCh) (AID 2283336). In a few lines: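 Radioligand binding to rat forebrain membranes, cell-free, read 1 hour after dosing by filter-based scintillation counting. Compounds first run in duplicate at 25 uM, actives then in concentration series; loss of signal vs DMSO indicates displacement.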

Values joined by “and” are separate entries in the source; they are usually repeats but may differ in a detail not shown here. Identical values can stand only once. Records with an inconclusive call do not appear. Some structures have more than one record in an assay (separate samples or runs), and their calls can disagree. Active and inactive are the calls of the source. Rule for the calls, unless noted: active = hit-call score of the fitted dose curve at least 0.9, where 1 is the maximum; inconclusive = response in the unintended direction; inactive = score below 0.9.

Sequence of human Peripheral-type Benzodiazepine Receptor (PBR), TSPO (gene 706) (P30536 whole entry, looked up): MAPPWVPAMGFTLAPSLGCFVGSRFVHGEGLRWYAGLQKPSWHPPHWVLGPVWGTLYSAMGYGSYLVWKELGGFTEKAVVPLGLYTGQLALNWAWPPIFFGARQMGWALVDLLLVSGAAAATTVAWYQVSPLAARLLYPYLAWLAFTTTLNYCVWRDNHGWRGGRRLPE
Sequence of rat Peripheral-type Benzodiazepine Receptor (PBR), Tspo (gene 24230) (P16257 whole entry, looked up): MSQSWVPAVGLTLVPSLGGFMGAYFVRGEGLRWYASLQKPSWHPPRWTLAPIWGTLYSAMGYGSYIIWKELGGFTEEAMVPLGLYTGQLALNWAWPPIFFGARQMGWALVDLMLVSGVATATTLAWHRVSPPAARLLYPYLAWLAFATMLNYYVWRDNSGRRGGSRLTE
Sequence of rat Opioid Receptor, Non-selective Binding, Oprm1 (gene 25601) (P33535 whole entry, looked up): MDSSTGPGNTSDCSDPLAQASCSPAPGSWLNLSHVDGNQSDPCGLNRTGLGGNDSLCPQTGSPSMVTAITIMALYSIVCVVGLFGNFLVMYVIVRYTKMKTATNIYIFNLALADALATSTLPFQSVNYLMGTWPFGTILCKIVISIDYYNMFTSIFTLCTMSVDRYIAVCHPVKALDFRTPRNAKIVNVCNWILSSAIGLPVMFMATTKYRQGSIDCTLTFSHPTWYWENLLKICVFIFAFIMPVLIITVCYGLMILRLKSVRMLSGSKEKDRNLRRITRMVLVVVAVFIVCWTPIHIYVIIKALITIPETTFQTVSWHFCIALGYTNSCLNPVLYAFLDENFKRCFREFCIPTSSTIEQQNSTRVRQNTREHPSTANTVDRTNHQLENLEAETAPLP

The AC50 is the midpoint of the concentration-response curve, whichever way the signal moves. Take `Oc1ccc(Cl)cc1Cc1ccccc1`: the AC50 is 7.33 µM (active) in [1]; 30.2 µM (active) [middle of 7 runs] in assay [3]; 10.9 µM (active) in assay [4]; 17.1 µM (active) [middle of 7 runs] in [6]; 7.84 µM (active) [middle of 6 runs] in assay [7]; 11 µM (active) and 9.89 µM (active) and 8.7 µM (active) in assay [9]. Also, the compound was classed as inactive in assay [1], in assay [2], in assay [4], in assay [5], in [8] and in [9].

With `COP(=S)(OC)Oc1ccc(SC)c(C)c1`, in [10], the compound was classed as inactive. Moreover, the AC50 was 17.4 µM (active) in assay [6] and 4.64 µM (active) in assay [9].

As to `COP(=O)(OC)OC=C(Cl)Cl`, the result in assay [11] and in [6] was inactive.

As for `CCC(C)Nc1c([N+](=O)[O-])cc(C(C)(C)C)cc1[N+](=O)[O-]` (centres undefined), the outcome in assay [5] was inactive.

As for `C#CCN1C(=O)COc2cc(F)c(N3C(=O)C4=C(CCCC4)C3=O)cc21`, the compound was called inactive in assay [12].

In the case of `CCOc1nc(NC)nc(NC(=O)NS(=O)(=O)c2ccccc2C(=O)OC)n1`, the call in assay [7] was inactive.

In the case of `ClC1C(Cl)C(Cl)C(Cl)C(Cl)C1Cl` (centres undefined), the result in [12], in assay [6], in assay [8] and in [9] was inactive. Moreover, the half-maximal activity concentration (AC50) in assay [9] is 14.1 µM (active).

With `CN1CSC(=S)N(C)C1`, the compound was called inactive in assay [12].

`CC(C)OC(=O)Nc1cccc(Cl)c1`: the AC50 in [6] was 17.1 µM (active); in assay [9] it was 4.63 µM (active).

As to `COc1cc(OC)nc(NC(=O)NS(=O)(=O)c2cc(NC=O)ccc2C(=O)N(C)C)n1`, the outcome in assay [13] was inactive.

With `O=C(O)CCCOc1ccc(Cl)cc1Cl`, the compound was called inactive in assay [6] and in assay [9].

Regarding `CCC(C)(NC(=O)c1cc(Cl)c(C)c(Cl)c1)C(=O)CCl` (centres undefined), the figures for the AC50 in assay [6] and in assay [9] were 25 µM (active) and 0.0105 µM (active), respectively.

In the case of `CNC(=O)CSP(=S)(OC)OC`, the compound was called inactive in assay [6] and in assay [9].

Regarding `O=[N+]([O-])c1c(Cl)c(Cl)c(Cl)c(Cl)c1Cl`, the result in [12] and in assay [9] was inactive.

`O=C1c2ccccc2C(=O)N1SC(Cl)(Cl)Cl`: the call in assay [9] was inactive.

As for `COc1nn(CSP(=S)(OC)OC)c(=O)s1`, the result in assay [6] was inactive. Also, the AC50 in [9] is 13.1 µM (active).

For the compound `O=S1OCC2C(CO1)C1(Cl)C(Cl)=C(Cl)C2(Cl)C1(Cl)Cl` (centres undefined), the call in [6] and in [9] was inactive.

For the compound `CCN(CC)C(=O)SCc1ccc(Cl)cc1`, the values for the AC50 in assay [6] and in [9] were 22.2 µM (active) and 13.5 µM (active), respectively.

For `CCOCN(C(=O)CCl)c1c(C)cccc1CC`, the AC50 in [6] was 1.88 µM (active); in assay [9] it was 1.45 µM (active).

Take `N#CN`: the outcome in assay [14] was inactive.

As to `COC(=O)c1ccccc1S(=O)(=O)NC(=O)Nc1nc(C)nc(OC)n1`, in assay [6], the call was inactive.

For the compound `CC1(C)C(C=C(Cl)Cl)C1C(=O)OC(C#N)c1ccc(F)c(Oc2ccccc2)c1` (centres undefined), in [6], the compound was classed as inactive. In addition, in [9], the AC50 is 10.8 µM (active).

With `O=C(O)COc1ccc(Cl)cc1Cl`, the compound was classed as inactive in [6] and in assay [8].

Take `CCCN(CCC)c1c([N+](=O)[O-])cc(C(F)(F)F)cc1[N+](=O)[O-]`: the compound was classed as inactive in [7]. The AC50 in [9] was 16.5 µM (active).
